The supplement of paper PMC4723716
± gives the uncertainty stated by the source. In all, about 9,900 compounds were measured (“viability index relative to DMSO control”: median about 1, lowest 2% from about 0.85 on). The sample holds the lowest values, similar compounds and a random draw of the others, so the mix is not that of the screen.

System: Plasmodium falciparum NF54 stage V gametocytes
Test: viability index relative to DMSO control (fraction); higher = less gametocyte killing
Details: 2.5 µM, incubation time: 72 h
How it was run: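 P. falciparum NF54 stage V gametocytes in serum-free screening medium (0.75% gametocytemia, 1.25% hematocrit, 10 µl) were incubated with compound at 2.5 µM in 1,536-well plates for 72 hr at 37°C under low oxygen. Then 3 µl of 2.5 µM MitoTracker Red CMXRos plus 0.13% saponin was added for one to two hours. One field per well was imaged, 20–70 µm2 red particles were counted, and the viability index was the count divided by the plate mean of DMSO wells.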

[1] = library set: Broad Institute DOS
[2] = library set: Broad Institute Blood Stage

Structure (SMILES)	viability index [1]	viability index [2]
COc1ccc(NC(=O)N(C)C[C@@H]2Oc3c(NC(=O)CCCCCC(=O)Nc4ccccc4N)cccc3C(=O)N([C@@H](C)CO)C[C@@H]2C)cc1	0.943 ± 0.058	–
C/C=C/c1ccc2n(c1=O)C[C@H]1[C@H](CO)[C@@H](C(=O)Nc3nccs3)N(Cc3cc(F)ccc3F)[C@@H]21.C/C=C\c1ccc2n(c1=O)C[C@H]1[C@H](CO)[C@@H](C(=O)Nc3nccs3)N(Cc3cc(F)ccc3F)[C@@H]21	1.07 ± 0.056	–
COc1ccccc1CN1C[C@@H](C)[C@H](OC)CN(C)C(=O)c2ccc(NC(=O)Nc3ccccc3OC)cc2OC[C@H]1C	–	0.855 ± 0.025
O=C(C[C@@H]1CC[C@H]2[C@@H](COC[C@@H](O)CN2C(=O)c2ccccc2F)O1)NCc1ccc(Cl)c(Cl)c1	1.09 ± 0.036	–
COc1ccc2c3c([C@@H](CO)N(C[C@]33CCN(CC3)C(=O)Nc3cccc(F)c3)C(=O)C3CC3)n(C)c2c1	–	0.807 ± 0.036
C/C=C/c1ccc([C@H]2[C@@H](CO)N(CC3CCCC3)[C@H]2CNS(C)(=O)=O)cc1	1.03 ± 0.099	–
CCS(=O)(=O)Nc1ccc2c(c1)C(=O)N(C)[C@@H]1CC[C@H](CC(=O)N[C@@H]3CCN(Cc4ccccc4)C3)O[C@@H]1CO2	1.05 ± 0.04	–
CO[C@H]1CN(C)C(=O)c2ccc(NC(=O)c3cc(C)on3)cc2OC[C@H](C)NC[C@H]1C	0.98 ± 0.029	–
CN(C)C(=O)c1cccc(-c2ccc3c(c2)[C@@H]2[C@@H](CCN2C(=O)Cc2ccccc2)[C@H](CO)N3)c1	0.991 ± 0.022	–
Cc1noc(C)c1NC(=O)N[C@@H]1C=C[C@@H](CC(=O)Nc2ccc(-c3ccccc3)cc2)O[C@@H]1CO	0.979 ± 0.1	–
CCCC#Cc1ccc2c(c1)O[C@H](CN(C)Cc1ccccn1)[C@H](C)CN([C@@H](C)CO)S2(=O)=O	0.847 ± 0.015	–
Cc1cccc(S(=O)(=O)N2C[C@H]3[C@@H](c4ccccc42)[C@H](CO)N3Cc2ccc3c(c2)OCO3)c1	1.01 ± 0.012	–
COc1ccc2c3c([nH]c2c1)[C@H](CO)N(C[C@]31CCN(Cc2ccncc2)CC1)C(=O)CC1CC1	0.934 ± 0.098	–
C[C@@H]1CN([C@H](C)CO)C(=O)c2cc(NS(=O)(=O)c3cn(C)cn3)ccc2O[C@@H](C)CCCCO[C@@H]1CN(C)Cc1ccc2c(c1)OCO2	1.15 ± 0.07	–
CCC(=O)Nc1ccc2c(c1)C(=O)N(C)C[C@@H](OC)[C@@H](C)CN(Cc1nccs1)[C@H](C)CO2	1.16 ± 0.082	–
O=C(Nc1cccc(F)c1)N1CCCCN2[C@H](C1)[C@H](c1ccc(C#Cc3cccnc3)cc1)[C@@H]2CO	0.836 ± 0.036	–
O=C(C1CCOCC1)N1C[C@@H]2[C@H](c3ccccc31)[C@@H](CO)N2C(=O)Cc1ccccn1	1.06 ± 0.053	–
CCC(=O)N1[C@@H](CO)[C@@H]2c3ccccc3N(C(=O)Nc3ccc(Cl)cc3)C[C@@H]21	1.1 ± 0.044	–
CN(C)C(=O)c1cccc(-c2ccc3c(c2)[C@@H]2[C@@H](CCN2C(=O)Cc2ccccc2)[C@@H](CO)N3)c1	1.04 ± 0.025	–
COc1ccc(NC(=O)N2C[C@@H]3[C@H](c4ccccc42)[C@H](CO)N3Cc2ccccn2)cc1	0.993 ± 0.11	–
O=C(Nc1ccccc1)N1C[C@@H]2N[C@H](C1)[C@@H]2c1ccc(-c2ccccc2F)cc1	1.03 ± 0.08	–
COc1cccc(C#Cc2ccc3c(c2)O[C@@H](CN(C)C(=O)CN2CCOCC2)[C@@H](C)CN([C@H](C)CO)S3(=O)=O)c1	0.966 ± 0.13	–

Structure (SMILES)	viability index [1]	viability index [2]
Cc1ccccc1-c1ccc([C@H]2[C@H]3CN(S(C)(=O)=O)CC(=O)N3[C@H]2CO)cc1	0.975 ± 0.047	–
O=C(C[C@H]1CC[C@H](NC(=O)C2CC2)[C@H](CO)O1)Nc1ccccc1	0.992 ± 0.033	–
C[C@@H]1CN([C@@H](C)CO)C(=O)c2cc(NC(=O)Nc3ccccc3)ccc2O[C@@H](C)CCCCO[C@H]1CN(C)C(=O)Nc1ccccc1	1.11 ± 0.13	–
COc1cccc(S(=O)(=O)N2CC[C@H]3[C@H](CO)Nc4ccc(C#Cc5cccnc5)cc4[C@H]32)c1	1.11 ± 0.082	–
COc1ccc(S(=O)(=O)Nc2ccc3c(c2)CC(=O)N([C@@H](C)CO)C[C@H](C)[C@H](CN(C)Cc2ccc(C(=O)Nc4ccccc4N)cc2)O3)cc1	0.993 ± 0.024	–
COC(=O)C[C@H]1CC[C@H]2[C@@H](COc3ccc(NS(=O)(=O)c4ccc(C)cc4)cc3C(=O)N2C)O1	1.114 ± 0.0014	–
C[C@@H]1CN([C@@H](C)CO)C(=O)c2cc(C#Cc3ccccc3)cnc2O[C@H]1CN(C)C(=O)c1ccccc1	1 ± 0.091	–
CCCNC(=O)N1[C@H](C#N)[C@H](c2ccc(C#Cc3ccc(F)cc3)cc2)[C@@H]1CO	–	0.844 ± 0.021
C[C@@H]1CCCCO[C@H](CN(C)Cc2ccc(Cl)c(Cl)c2)[C@@H](C)CN([C@H](C)CO)C(=O)c2cc(NC(=O)c3ccncc3)ccc2O1	1.05 ± 0.047	–
COc1ccc(-c2ccc([C@@H]3[C@@H]4CN(S(=O)(=O)c5ccccc5C)C[C@H]3N4)cc2)cc1	0.713 ± 0.11	–
O=C(Nc1cccc(F)c1)N1CCCCN2[C@H](CO)[C@@H](c3ccc(C#Cc4cccnc4)cc3)[C@H]2C1	0.8437 ± 0.0061	–
CC(C)CC#Cc1ccc([C@H]2[C@@H](CO)N3CCCCN(C(=O)Nc4ccccc4)C[C@@H]23)cc1	1.02 ± 0.057	–
O=C(C[C@@H]1CC[C@@H]2[C@H](COC[C@H](O)CN2Cc2ccc(C(F)(F)F)cc2)O1)N1CCc2ccccc2C1	1.078 ± 0.0039	–
COc1ccc2c3c([C@@H](CO)N(C)C[C@]33CCN(CC3)C(=O)c3ccc4OCOc4c3)n(C)c2c1	0.9516 ± 0.0011	–
O=C(O)[C@H]1[C@H](CO)[C@H]2Cn3c(ccc(C4=CCCCC4)c3=O)[C@H]2N1Cc1ccc2c(c1)OCO2	1.01 ± 0.026	–
O=C(Nc1cccc(F)c1)N1CCCCN2[C@H](C1)[C@@H](c1ccc(C#Cc3cccnc3)cc1)[C@@H]2CO	0.81 ± 0.05	–
CN(C)C(=O)c1cccc(-c2ccc3c(c2)[C@H]2[C@H](CCN2C(=O)c2cnccn2)[C@@H](CO)N3)c1	1.16 ± 0.02	–
CO[C@@H]1CN(C)C(=O)c2cc(NS(=O)(=O)CC(F)(F)F)ccc2OC[C@H](C)NC[C@@H]1C	1.05 ± 0.059	–
COc1ccc2c3c([C@@H](CO)N(C)C[C@]33CCN(CC3)C(=O)CN3CCOCC3)n(C)c2c1	0.9699 ± 0.0061	–
Cc1ccc(OC(=O)N(C)C[C@@H]2OCc3ccccc3-c3ccccc3C(=O)N([C@@H](C)CO)C[C@H]2C)cc1	0.88 ± 0.0063	–
CN(C)C(=O)c1ccc(-c2ccc([C@H]3[C@@H]4CN(Cc5ccccc5Cl)C[C@H]3N4)cc2)cc1	0.846 ± 0.021	–
OC[C@@H]1[C@@H](c2ccc(-c3cccnc3)cc2)[C@@H]2CN(Cc3ccccn3)CCCCN12	0.737 ± 0.12	–
